# Experimental data taken from PubChem BioAssay AID1671193 (National Center for Advancing Translational Sciences (NCATS), 2021).
# The campaign covered roughly 150,000 compounds. About 180 (0.12%) were called active. Not shown: some 6% with an inconclusive outcome. Shown is part of a subset that was picked to be rich in actives. A number with no mark means an inactive call. Calls come from the whole dose curve; as a rule, active = well fitted cell-killing curve with a large enough effect; inconclusive = small, poorly fitted or top-dose-only effect, or effect the other way; inactive = flat fitted curve, though single readings scatter.
# Test: GF-AFC viability counterscreen for inhibitors of alpha-synuclein gene (SNCA) expression; note: nearly all actives have a fitted effect of over 30% in size
# Details: HEK-293-SNCA-luc viability, GF-AFC fluorescence, 24 h; series mostly up to 57.1 µM; activity change, negative = cytotoxicity: at the top concentration
# Text: Assay Submitter (PI): Daniel R. Scoles Ph.D.
# Department of Neurology, University of Utah, Salt Lake City, Utah
# Accumulation of alpha-synuclein is a main underlying pathological feature of Parkinson's disease (PD) and alpha-synucleinopathies, for which lowering expression of the alpha-synuclein gene (SNCA) is a potential therapeutic avenue. Using a cell-based luciferase reporter of SNCA expression we performed a quantitative high throughput screen (qHTS) of 155,885 compounds in dose response. The screening assay was generated using genome editing to insert the luciferase gene downstream and in frame of the SNCA gene in HEK-293 cells (1). A viability counterscreen using GF-AFC was used to eliminate cytotoxic and false positive compounds. After in silico analysis (clustering, removal of frequent hitter nuisance chemotypes), inhibitor compounds from the primary screen were selected for follow up and re-tested at 11-doses in the SNCA-luc cells (luciferase and GF-AFC confirmation), and in CMV-luc expressing cell line to flag general transcriptional repressors.
# Described herein are the results of the GF-AFC viability counterscreen for SNCA inhibitors; inactivity (no decrease in fluorescence signal, not cytotoxic) is the desired output for this assay.
# 1. Dansithong, W., Paul, S., Scoles, D. R., Pulst, S. M., and Huynh, D. P. (2015) Generation of SNCA Cell Models Using Zinc Finger Nuclease (ZFN) Technology for Efficient High-Throughput Drug Screening. PLoS ONE 10, e0136930.
# SEQUENCE No. (e.g., 1, 2, 3, etc.); […] (e.g., Cells, Incubation, Reagent, etc.); VALUE; DESCRIPTION
# 1; Cells; 4 uL; Dispense 1500 HEK-293-SNCA-luc cells/well into Greiner 1536-well white / solid bottom tissue culture treated plate. The plate was covered with metal lids with gas-exchange holes.
# 2; Incubate; 24 hours; Incubate at 37C, 5% CO2, 95% RH.
# 3; Compounds; 23 nL; Compounds and controls were transferred via a Kalypsys Pin Tool (Wako USA) equipped with a 1536-slotted pin array. The plate was covered with metal lids with gas-exchange holes.
# 4; Incubate; 24 hours; Incubate at 37C, 5% CO2, 95% RH.
# 5; Dispense; 1 uL; Dispense Gly-Phe-7-amino-4-trifluoromethylcoumarin (GF-AFC, prepared at 125 uM in PBS) was added. The plate was covered with metal lids with gas-exchange holes.
# 6; Incubate; 30 min; Incubate at 37C, 5% CO2.
# 7; Detector; Fluorescence; Measure fluorescence with ViewLux microplate reader (PerkinElmer) equipped with 405/10 excitation and 540/25 emission filters.
# 8; Dispense; 3 uL; Dispense ONE-Glo ([…]) lucifase detection reagent was added to each well. Plates were covered with metal lids with gas-exchange holes.
# 9; Incubate; 15 min; Incubate at room temperature.
# 10; Detector; Luminescence; Measure luminescence with ViewLux microplate reader (PerkinElmer) equipped with clear filters.
# NOTES (numbers refer to sequence above)
# 1; HEK-293-SNCA-luc were cultured and suspended in phenol-red free DMEM (4.5 g/L glucose, 25 mM HEPES, cat #21063 (Thermo)).
# 3; Compounds were added to the assay plate in an 11-point intra plate dose response, 1:3 titration in DMSO with a final concentration range of […]. Vehicle-only plates, with DMSO being pin-transferred to every well, were inserted at the beginning of screening runs to confirm expected assay performance. Activity was normalized to wells containing medium only (-100% activity, full inhibition) and SNCA-luc cells treated with DMSO vehicle control (0% activity), contained on the same plate as test samples.
# 10; Signals were analyzed, and dose-response curves were fit using the Hill equation. Compounds in curve classes -1.1, -1.2, -2.1, -2.2 in the SNCA-luc assay were considered active. Compounds were eliminated from further consideration if also active (curve class -1.1, -1.2, -1.3, -1.4, -2.1, -2.2, -2.3, -2.4) in the GF-AFC cytotoxicity assay.
# Potency is the fitted concentration of half-maximal effect.
SMILES,"activity change, negative = cytotoxicity",Potency
COC(=O)[C@@H]1Cc2c([nH]c3ccccc23)[C@H]2C[C@@H](NCCN3CCOCC3)C[C@@H](c3ccccc3F)N21,,28.2 µM (active)
COc1ccc(-c2cc(-c3cnc4[nH]ccc4c3)cn3cncc23)cn1,-7.15% [at 87.6 µM],
O=C(Nc1cccc(Cl)c1)C1CCCN(c2ccnc3ccnn23)C1 (configuration not stated),-11%,
CCOC(=O)C1CCCN(C(=O)C2CCc3nnc(CN[S+](C)(=O)[O-])n32)C1 (configuration not stated),0.593%,
COc1ccc(C(=O)N2C(C(=O)NCC(C)C)COC23CCN(C(=O)C2CCC2)CC3)cc1 (configuration not stated),4.16%,
c1cn(-c2ccc(N3CCCCCC3)nc2)c(-c2cc3n(n2)CCCNC3)n1,7.54%,
Cc1ccc(OCc2nc(C3CCN(C(=O)Cc4cccc(F)c4)CC3)no2)cc1,-5.46%,
COc1ccc(-c2nc(C(C)C)nc3c2CCN([S+](=O)([O-])c2cccc(C(F)(F)F)c2)CC3)cc1,-10.8%,
O=C(c1ccc(F)cc1)N1CCN(c2cc(-c3ccc(F)cc3)[nH]n2)CC1,6.86%,
CCSc1ncc(Cl)c(C(=O)Nc2cc(C)ccc2C)n1,-4.44%,
O=C(COc1ccc(F)cc1)NC1CCN(c2cc(-c3ccccc3)[nH]n2)CC1,1.28%,
Cc1ccc(C(=O)N2CCCC(c3nc(C4CCOCC4)no3)C2)cn1 (configuration not stated),5.29%,
O=C(NCc1ccnc2[nH]ccc12)c1ccccn1,2.85% [at 87.6 µM],
O=C(NCc1cccnc1)c1cn2cc(-c3cccc(C(F)(F)F)c3)sc2n1,-7.27%,
COc1ccc(-c2cc3c(nc2-c2ccccc2)nc(C(=O)NCCN(C)C)n3C)cc1OC,-13.2%,
O=C(c1ccc(F)cc1)N1CCC(C(=O)N2CCC(c3ccccc3)CC2)CC1,0.64%,
O=C(Nc1ccc(C(F)(F)F)cc1)C1=NO[C@@H]2CN(CCc3ccccc3)C[C@H]12,4.72% [at 87.6 µM],
O=C1NCCCCCN(S(=O)(=O)c2ccc3c(c2)CCC3)[C@H]2CCCC[C@@H]12,-24%,
CC(C)NC(=O)N1CC(Oc2ccc(-c3noc(-c4cccnc4)n3)cc2)C1,-29.9%,
Oc1ccccc1CN1CCC(O)(c2csc(CN3CCN(c4ccccn4)CC3)n2)CC1,-1.19%,
Cc1ccc(S(=O)(=O)N2CCCC(Cn3c(C4CC4)nc4cccnc43)C2)cc1C (configuration not stated),0.546%,
COc1ccc(NC(=O)N[C@H]2[C@H](O)[C@@H](N3CCN(c4ccccc4)CC3)[C@@H]3OC[C@H]2O3)cc1,-6.88%,
CC1=C[C@@H](CN2CCC(O)CC2)[C@H](C(C)C)C[C@H]1Cc1nnc(-c2ccccc2F)o1,-25.2% [at 87.6 µM],
CC1=C[C@@H](CNC2CC2)[C@H](C(C)C)C[C@H]1Cc1nnc(-c2ccc(C)cc2)o1,,35.5 µM (active)

SMILES,"activity change, negative = cytotoxicity",Potency
Cc1cccc(C(=O)N2CCC(OC3CCN(Cc4ccccc4)CC3)CC2)c1,-20.7%,
COCCOC1CN(C2CCN(S(=O)(=O)c3cccs3)CC2)C12CCCCC2 (configuration not stated),3.82%,
Cc1ccnc(NC(=O)C2CC(=O)N(c3n[nH]c4cc(Br)ccc34)C2)c1 (configuration not stated),1.61%,
COc1ccc(CNC[C@H]2O[C@H](Cc3cc(-c4ccc(OC)cc4)on3)CC[C@@H]2O)cc1,3.22%,
COC[C@@H]1[C@H](NC(=O)C2(Cn3ccnc3)CC2)[C@@H]2CCO[C@H]12,0.192%,
COc1cccc(-c2cccc(CN3CCCC3C(=O)NCC(C)C)c2)c1 (configuration not stated),-9.2%,
O=C1CCC2(CCN(Cc3ccc4[nH]ccc4c3)CC2)CN1CCc1ccccc1,-9.99%,
O=c1c2nc(OCc3ccc(-n4cccn4)cc3)ccc2ncn1Cc1ccccc1,-18.7% [at 87.6 µM],
Cc1ccc(C(=O)N2C[C@@H](CO)[C@H](c3ccncc3)C2)c(C)c1,-0.327%,
COc1ccc(-n2nc(C)c([C@@H]3C=C[C@@H](NC(=O)Nc4ccccc4)C3)c2C)cc1,-21% [at 87.6 µM],
CCOc1ccc(N(Cc2ccccc2)C(=O)c2nc(S(C)(=O)=O)ncc2Cl)cc1,,5.62 µM (active)
Cc1ccc(NC(=O)Cn2ccn3nc4c(c3c2=O)CCCCC4)cc1,-18.2%,
O=C(c1cccc(C(F)(F)F)c1)N1C[C@@H](CO)[C@H](c2ccccn2)C1,0.505%,
COc1ccc(S(=O)(=O)N2C[C@@H]3C[C@H](C2)c2c(NC(=O)C4CCCCC4)ccc(=O)n2C3)cc1,-4.88%,
CC1(c2ccccc2)N(Cc2ccc(O)cc2)C(=O)OC12CCN(Cc1ccc(C#N)cc1)CC2 (configuration not stated),-18.3%,
COC(=O)CNC(=O)C1CCCN1Cc1ccc(-c2cc(C)cc(C)c2)cc1 (configuration not stated),5.59%,
CN(Cc1cccnc1)C1CN(C(=O)Nc2ccccc2F)C1,-21%,
O=C1NC2(CCN(C(=O)c3ccccc3)C2)COc2ccccc21 (configuration not stated),9.42% [at 87.6 µM],
CCOc1ccccc1NC(=O)N1CCCN(C)c2ccccc21,-9.62%,
O=C([C@H]1CCCN1C(=O)c1ccc(Cl)nc1)N1CCCC(c2nc3ccncc3[nH]2)C1 (some centres not stated),-7.77%,
O=C(C1CC=CC1)N1CCC2(CC1)NCCc1c2[nH]c2ccccc12,-15.1% [at 12.5 µM],
Cc1nc(N(C)C)ncc1C(=O)NC(C(=O)O)c1c(C)n[nH]c1C (configuration not stated),-18%,
O[C@H]1[C@H](NCc2ccco2)[C@H]2CO[C@H](O2)[C@@H]1N1CCC(Cc2ccccc2)CC1,4.17% [at 87.6 µM],
